# Reference: the supplement of paper PMC10849652
# Targets with a hit are over-represented here; the source holds about 7,900 in all. About 0.6% of all pairs of compound and target were hits. Unmarked numbers belong to inactive results.
# Tests used:
# Experiment in all cases: log2 fold change, soluble protein after heating vs DMSO (PISA); higher = thermal stabilisation; K562 cells, 10 uM, 30 min; active = over 0.2 and 3.5 SD of the protein, either way, in both replicates (recomputed)
# [1] = compound: COC1=CC=C(C=C1)CN2C=CC3=C2C=C(C=C3)C(=O)NO
# Outline: (§1)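 Soluble protein was quantified by TMTpro 16plex LC-MS/MS after channel sums were equalised. It was obtained as the supernatant after 21,000xg for 90 min from pooled aliquots of K562 cells (2×10^6 cells/mL, 10 μM compound, 30 min) heated for 3 min across 48°C-58°C and extracted in PBS with 0.5% NP-40 at 4°C. Thermal stability values are relative to control samples and come from duplicates. They are given as log2 fold changes.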
# filanesib = compound: CON(C)C(=O)N1N=C(c2cc(F)ccc2F)S[C@@]1(CCCN)c1ccccc1 [filanesib]
# Outline: as §1
# zotarolimus = compound: CO[C@H]1C[C@@H]2CC[C@@H](C)[C@@](O)(O2)C(=O)C(=O)N2CCCC[C@H]2C(=O)O[C@H]([C@H](C)C[C@@H]2CC[C@H](n3cnnn3)[C@H](OC)C2)CC(=O)[C@H](C)/C=C(\C)[C@@H](O)[C@@H](OC)C(=O)[C@H](C)C[C@H](C)/C=C/C=C/C=C/1C [zotarolimus]
# Outline: as §1
# idasanutlin = compound: COc1cc(C(=O)O)ccc1NC(=O)[C@@H]1N[C@@H](CC(C)(C)C)[C@](C#N)(c2ccc(Cl)cc2F)[C@H]1c1cccc(Cl)c1F [idasanutlin]
# Outline: as §1
# alisertib = compound: COc1cc(Nc2ncc3c(n2)-c2ccc(Cl)cc2C(c2c(F)cccc2OC)=NC3)ccc1C(=O)O [alisertib]
# Outline: as §1
# [2] = compound: COc1cc2nc(-c3cc(F)ccc3O)nc(N[C@@H]3CNC[C@H]3C(C)(C)O)c2cc1OC
# Outline: as §1
# gefitinib = compound: COc1cc2ncnc(Nc3ccc(F)c(Cl)c3)c2cc1OCCCN1CCOCC1 [gefitinib]
# Outline: as §1
# [3] = compound: COc1cccc2cc(-c3nc([C@H]4CC[C@H](C(=O)O)CC4)n4ncnc(N)c34)[nH]c12
# Outline: as §1
# lapatinib = compound: CS(=O)(=O)CCNCc1ccc(-c2ccc3ncnc(Nc4ccc(OCc5cccc(F)c5)c(Cl)c4)c3c2)o1 [lapatinib]
# Outline: as §1
# pictilisib = compound: CS(=O)(=O)N1CCN(Cc2cc3nc(-c4cccc5[nH]ncc45)nc(N4CCOCC4)c3s2)CC1 [pictilisib]
# Outline: as §1
# Chain of UniProt P31939 (P31939 whole entry, looked up): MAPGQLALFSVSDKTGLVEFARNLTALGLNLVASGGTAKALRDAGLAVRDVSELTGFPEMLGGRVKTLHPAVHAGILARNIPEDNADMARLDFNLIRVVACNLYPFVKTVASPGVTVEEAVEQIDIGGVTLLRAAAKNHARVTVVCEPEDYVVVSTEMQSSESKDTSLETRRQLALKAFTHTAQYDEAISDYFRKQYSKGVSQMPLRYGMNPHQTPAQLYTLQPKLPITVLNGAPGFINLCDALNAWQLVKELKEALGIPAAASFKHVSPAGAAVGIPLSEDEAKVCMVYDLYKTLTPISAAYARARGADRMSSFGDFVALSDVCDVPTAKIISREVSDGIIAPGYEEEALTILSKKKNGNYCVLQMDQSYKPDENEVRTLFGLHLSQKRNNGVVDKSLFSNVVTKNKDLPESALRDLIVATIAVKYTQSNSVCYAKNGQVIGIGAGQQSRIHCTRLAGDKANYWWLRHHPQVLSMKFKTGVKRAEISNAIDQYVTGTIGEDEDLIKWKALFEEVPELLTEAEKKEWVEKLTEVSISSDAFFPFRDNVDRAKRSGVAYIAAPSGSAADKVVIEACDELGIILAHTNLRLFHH
# Chain of UniProt P53367 (P53367 whole entry, looked up): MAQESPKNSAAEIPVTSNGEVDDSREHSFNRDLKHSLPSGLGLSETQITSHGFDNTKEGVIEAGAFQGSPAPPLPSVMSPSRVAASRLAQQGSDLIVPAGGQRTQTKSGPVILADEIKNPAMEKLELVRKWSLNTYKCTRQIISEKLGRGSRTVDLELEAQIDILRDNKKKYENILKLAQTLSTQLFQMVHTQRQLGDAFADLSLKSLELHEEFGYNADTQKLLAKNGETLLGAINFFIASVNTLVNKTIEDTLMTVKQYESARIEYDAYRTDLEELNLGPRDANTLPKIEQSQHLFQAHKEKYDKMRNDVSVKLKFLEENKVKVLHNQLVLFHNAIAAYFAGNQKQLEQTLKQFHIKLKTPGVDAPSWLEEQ
# Chain of UniProt Q96KE9 (Q96KE9 whole entry, looked up): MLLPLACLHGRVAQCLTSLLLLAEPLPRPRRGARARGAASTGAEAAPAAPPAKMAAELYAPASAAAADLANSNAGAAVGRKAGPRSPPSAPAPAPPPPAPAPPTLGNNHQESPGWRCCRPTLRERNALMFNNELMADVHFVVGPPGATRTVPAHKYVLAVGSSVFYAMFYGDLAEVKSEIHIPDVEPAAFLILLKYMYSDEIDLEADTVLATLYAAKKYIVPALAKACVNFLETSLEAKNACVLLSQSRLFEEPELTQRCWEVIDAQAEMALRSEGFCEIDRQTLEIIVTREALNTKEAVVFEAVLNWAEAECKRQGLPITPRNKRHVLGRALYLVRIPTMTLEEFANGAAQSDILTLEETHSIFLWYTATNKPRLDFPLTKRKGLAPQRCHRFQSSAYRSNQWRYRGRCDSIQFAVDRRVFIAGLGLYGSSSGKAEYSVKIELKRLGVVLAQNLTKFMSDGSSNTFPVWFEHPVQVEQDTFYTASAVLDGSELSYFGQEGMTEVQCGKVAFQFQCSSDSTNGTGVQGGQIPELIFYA
# Chain of UniProt Q9UNA0 (Q9UNA0 whole entry, looked up): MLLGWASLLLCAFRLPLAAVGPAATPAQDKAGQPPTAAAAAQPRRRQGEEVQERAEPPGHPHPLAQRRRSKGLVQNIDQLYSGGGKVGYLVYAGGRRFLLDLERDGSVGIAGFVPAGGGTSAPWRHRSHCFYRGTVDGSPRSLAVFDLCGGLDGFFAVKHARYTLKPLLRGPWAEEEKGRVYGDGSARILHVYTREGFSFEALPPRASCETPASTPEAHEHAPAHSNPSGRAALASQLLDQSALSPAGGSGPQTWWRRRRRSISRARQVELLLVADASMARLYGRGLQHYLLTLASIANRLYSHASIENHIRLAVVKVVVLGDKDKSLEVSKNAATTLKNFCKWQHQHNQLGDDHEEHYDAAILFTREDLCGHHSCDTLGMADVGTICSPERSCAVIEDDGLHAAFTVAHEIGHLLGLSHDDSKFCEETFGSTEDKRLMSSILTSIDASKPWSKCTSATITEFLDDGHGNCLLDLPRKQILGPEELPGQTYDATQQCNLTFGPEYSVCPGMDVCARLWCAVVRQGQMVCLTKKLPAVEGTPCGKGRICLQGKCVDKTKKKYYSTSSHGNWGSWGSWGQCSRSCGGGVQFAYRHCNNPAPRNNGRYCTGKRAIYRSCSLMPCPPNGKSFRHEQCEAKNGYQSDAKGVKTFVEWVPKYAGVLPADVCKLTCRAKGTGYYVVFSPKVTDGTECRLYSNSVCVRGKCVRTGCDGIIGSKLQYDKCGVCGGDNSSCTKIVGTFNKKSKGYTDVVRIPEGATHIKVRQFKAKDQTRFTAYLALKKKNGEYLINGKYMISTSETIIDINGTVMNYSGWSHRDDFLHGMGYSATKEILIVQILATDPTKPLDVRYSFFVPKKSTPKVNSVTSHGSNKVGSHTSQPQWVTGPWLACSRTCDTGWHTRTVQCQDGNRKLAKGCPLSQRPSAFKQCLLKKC
# Chain of UniProt P55196 (P55196 whole entry, looked up): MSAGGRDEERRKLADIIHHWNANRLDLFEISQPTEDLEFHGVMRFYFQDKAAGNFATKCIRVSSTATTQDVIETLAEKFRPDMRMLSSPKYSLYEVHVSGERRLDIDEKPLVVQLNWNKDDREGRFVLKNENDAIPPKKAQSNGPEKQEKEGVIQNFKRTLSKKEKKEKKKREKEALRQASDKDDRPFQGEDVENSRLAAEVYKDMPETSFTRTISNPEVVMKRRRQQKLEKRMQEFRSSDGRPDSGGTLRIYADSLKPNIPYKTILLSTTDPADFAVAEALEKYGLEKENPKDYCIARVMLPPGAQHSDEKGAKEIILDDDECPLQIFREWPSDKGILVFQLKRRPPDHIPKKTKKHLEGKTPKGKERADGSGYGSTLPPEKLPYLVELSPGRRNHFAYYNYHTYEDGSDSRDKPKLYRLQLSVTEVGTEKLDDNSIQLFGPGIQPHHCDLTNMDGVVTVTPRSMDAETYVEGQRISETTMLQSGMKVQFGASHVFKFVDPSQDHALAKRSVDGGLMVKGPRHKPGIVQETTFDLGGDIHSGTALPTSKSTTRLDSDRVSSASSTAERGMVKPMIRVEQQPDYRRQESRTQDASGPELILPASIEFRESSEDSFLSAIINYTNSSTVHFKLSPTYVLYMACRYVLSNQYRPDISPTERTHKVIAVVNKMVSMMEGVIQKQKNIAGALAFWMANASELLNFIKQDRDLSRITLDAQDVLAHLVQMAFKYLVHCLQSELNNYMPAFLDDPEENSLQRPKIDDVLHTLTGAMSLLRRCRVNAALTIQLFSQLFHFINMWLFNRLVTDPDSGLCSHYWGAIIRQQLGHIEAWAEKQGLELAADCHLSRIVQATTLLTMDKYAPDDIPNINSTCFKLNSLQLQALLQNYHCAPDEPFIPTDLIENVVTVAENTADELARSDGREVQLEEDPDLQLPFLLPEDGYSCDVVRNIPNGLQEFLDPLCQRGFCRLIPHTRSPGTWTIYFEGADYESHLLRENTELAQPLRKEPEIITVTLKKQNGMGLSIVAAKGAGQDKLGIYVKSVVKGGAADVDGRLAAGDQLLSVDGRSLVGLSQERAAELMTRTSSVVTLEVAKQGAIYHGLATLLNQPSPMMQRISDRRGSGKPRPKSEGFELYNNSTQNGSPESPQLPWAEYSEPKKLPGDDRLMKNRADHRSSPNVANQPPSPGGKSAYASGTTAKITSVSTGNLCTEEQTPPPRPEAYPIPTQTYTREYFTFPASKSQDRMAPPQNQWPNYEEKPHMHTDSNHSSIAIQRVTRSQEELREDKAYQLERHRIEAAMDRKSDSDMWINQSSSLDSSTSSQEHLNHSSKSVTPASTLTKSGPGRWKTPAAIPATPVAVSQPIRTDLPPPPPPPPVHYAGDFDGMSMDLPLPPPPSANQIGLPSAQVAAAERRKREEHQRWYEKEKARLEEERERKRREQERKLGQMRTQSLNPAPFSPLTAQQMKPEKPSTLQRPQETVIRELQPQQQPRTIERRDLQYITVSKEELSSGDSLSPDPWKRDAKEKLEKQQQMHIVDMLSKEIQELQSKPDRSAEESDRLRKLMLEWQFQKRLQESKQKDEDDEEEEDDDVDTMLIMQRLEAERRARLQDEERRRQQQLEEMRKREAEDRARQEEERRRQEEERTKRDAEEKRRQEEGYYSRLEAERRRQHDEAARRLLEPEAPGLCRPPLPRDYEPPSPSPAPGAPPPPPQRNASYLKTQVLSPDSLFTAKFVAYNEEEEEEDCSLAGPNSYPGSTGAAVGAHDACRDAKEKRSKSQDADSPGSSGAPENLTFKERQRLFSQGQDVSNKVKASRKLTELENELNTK
# Chain of UniProt P54922 (P54922 whole entry, looked up): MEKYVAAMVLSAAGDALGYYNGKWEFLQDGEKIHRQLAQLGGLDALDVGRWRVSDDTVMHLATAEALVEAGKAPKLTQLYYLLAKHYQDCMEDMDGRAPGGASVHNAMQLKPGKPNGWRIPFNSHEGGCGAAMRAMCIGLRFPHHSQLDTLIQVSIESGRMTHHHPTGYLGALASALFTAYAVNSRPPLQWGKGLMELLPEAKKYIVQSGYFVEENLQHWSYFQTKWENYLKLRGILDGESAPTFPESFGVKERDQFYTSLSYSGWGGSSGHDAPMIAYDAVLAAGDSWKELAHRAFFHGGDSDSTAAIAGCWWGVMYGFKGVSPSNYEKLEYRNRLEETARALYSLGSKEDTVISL
# Chain of UniProt P54252 (P54252 whole entry, looked up): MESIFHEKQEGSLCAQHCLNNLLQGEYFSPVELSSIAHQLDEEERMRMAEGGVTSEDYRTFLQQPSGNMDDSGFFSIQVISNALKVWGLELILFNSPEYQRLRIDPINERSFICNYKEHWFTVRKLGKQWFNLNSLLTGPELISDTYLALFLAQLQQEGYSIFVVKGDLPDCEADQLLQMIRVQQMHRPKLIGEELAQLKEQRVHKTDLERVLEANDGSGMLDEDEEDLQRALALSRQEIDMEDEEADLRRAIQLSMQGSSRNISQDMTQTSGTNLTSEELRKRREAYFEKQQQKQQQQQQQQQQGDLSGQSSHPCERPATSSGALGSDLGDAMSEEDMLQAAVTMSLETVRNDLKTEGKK
Target,log2 fold change [1],log2 fold change (filanesib),log2 fold change (zotarolimus),log2 fold change (idasanutlin),log2 fold change (alisertib),log2 fold change [2],log2 fold change (gefitinib),log2 fold change [3],log2 fold change (lapatinib),log2 fold change (pictilisib)
ACAP2 (UniProt Q15057),-0.001,0.119,0.01,-0.047,0.011,0.283 (active),0.02,0.014,0.015,-0.059
AFDN isoform 5 (UniProt P55196),0.131,0.014,0.013,-0.06,0,0.034,-0.017,-0.009,-0.026,-0.009
BCCIP isoform 2 (UniProt Q9P287),-0.059,0.05,-0.002,-0.021,0.024,0.021,0,0.026,-0.007,-0.021
ATRN (UniProt O75882),-0.243,-0.037,0,-0.032,0.095,-0.004,0.108,0.111,0.043,0.153
ALDH9A1 isoform 3 (UniProt P49189),-0.006,-0.04,0.001,-0.006,0.017,-0.01,-0.028,0.041,-0.007,-0.002
BRD2 isoform 2 (UniProt P25440),-0.174,-0.11,-0.361,0.072,,0.214,,,0.005,0.016
ADAM15 (UniProt Q13444),-0.159,0.065,-0.206,-0.083,,0.078,-0.029,,0,-0.045
BRD8 isoform 2 (UniProt Q9H0E9),-0.201,0.042,0.027,-0.027,,-0.113,,,0.019,0.06
BDH2 (UniProt Q9BUT1),0.022,-0.007,0.098,-0.039,0.071,0.065,,-0.001,0.012,0.007
ABITRAM (UniProt Q9NX38),0.06,0.036,0.041,0.022,0.101,0.006,0.111,0.139,0.021,0.053
AP2A1 (UniProt O95782),0.044,0.045,0.033,0.027,-0.041,0.008,0.025,0.005,0.027,-0.042
BRIP1 (UniProt Q9BX63),0.072,0.098,0.061,-0.14,,0.126,0.047,,0.003,0.067
ATIC (UniProt P31939),0.047,-0.039,0.046,-0.03,-0.092,-0.027,0.114,-0.008,-0.001,-0.008
ATP13A3 (UniProt Q9H7F0),-0.034,0.054,-0.158,-0.027,-0.098,-0.078,-0.02,-0.038,0.005,0.104
ADAMTS5 (UniProt Q9UNA0),0.295,-0.051,-0.063,-0.06,0.019,,0.012,0.092,,0.198
AFDN isoform 1 (UniProt P55196),-0.151,0.024,-0.01,0.019,0.127,,,0.074,,-0.144
ARFGEF1 (UniProt Q9Y6D6),0.043,0.014,0.111,-0.092,-0.075,0.246 (active),0.06,0.016,0.116,0.006
ALG11 (UniProt Q2TAA5),-0.018,-0.038,0.036,-0.051,-0.075,-0.003,0.206,0.026,0.005,0.032
ATP23 (UniProt Q9Y6H3),0.003,-0.082,0.005,0.032,-0.033,-0.096,-0.062,0.067,0.007,0.018
AKT2 (UniProt P31751),0.008,-0.056,-0.01,-0.121,-0.041,0.008,-0.012,-0.231,0.04,0.044

Target,log2 fold change [1],log2 fold change (filanesib),log2 fold change (zotarolimus),log2 fold change (idasanutlin),log2 fold change (alisertib),log2 fold change [2],log2 fold change (gefitinib),log2 fold change [3],log2 fold change (lapatinib),log2 fold change (pictilisib)
AIP (UniProt O00170),0.06,-0.041,0.021,-0.019,-0.046,0.054,-0.002,-0.019,-0.019,0.015
APOBEC3G (UniProt Q9HC16),-0.012,0.066,,0.039,-0.092,0.047,-0.074,-0.053,0.046,
AP2M1 (UniProt C9JTK4),0.016,0.132,-0.203,0.224,-0.177,,0.005,0.123,,
ARL4A (UniProt P40617),,,,0.056,0.042,,,0.094,,
AZI2 (UniProt Q9H6S1),,0.006,,,,,0.227,,,
ALDH2 isoform 2 (UniProt P05091),,0.013,,0,,0.166,,,-0.266,-0.035
ATF1 (UniProt P18846),,0.097,-0.51 (active),-0.082,-0.101,-0.071,0.052,0.006,-0.011,-0.039
ABHD11 (UniProt Q8NFV4),-0.076,,0.049,-0.058,-0.002,0.061,-0.013,0.076,-0.037,0.024
ACTR3B (UniProt Q9P1U1),0.407 (active),,,,,0.022,-0.213,,-0.056,-0.021
ARHGAP25 isoform 4 (UniProt P42331),,,-0.077,-0.123,-0.068,,0.08,-0.11,,0.085
AKNA (UniProt Q7Z591),,0.04,0.01,,,0.205,,,-0.059,
ALG14 (UniProt Q96F25),-0.2,,-0.109,-0.091,0.112,-0.19,0.074,0.077,0.168,-0.467
BTBD6 (UniProt Q96KE9),,-0.019,0.062,0.053,-0.058,0.194,0.03,-0.186,-0.072,0.143
ATXN7L3 isoform 2 (UniProt Q14CW9),-0.158,-0.02,,0.193,-0.191,,0.052,0.035,,
BRD4 (UniProt O60885),,-0.068,-0.253,-0.001,-0.064,0.078,0.152,-0.003,-0.039,0.161
AIF1 (UniProt P55008),,0.038,,0.052,,0.083,,,0.053,
BSCL2 isoform 4 (UniProt Q96G97),,,0.076,-0.132,-0.037,-0.248,0.021,0.069,0.048,0.126
ARMC8 isoform 6 (UniProt Q8IUR7),,,,0.072,,,0.072,,,
AARSD1 (UniProt Q9BTE6),-0.659,,0.055,-0.071,0.08,0.036,0.157,-0.016,0.069,
ADD2 isoform 9 (UniProt P35612),,0.043,,,-0.072,-0.053,,0.282,0.04,

Target,log2 fold change [1],log2 fold change (filanesib),log2 fold change (zotarolimus),log2 fold change (idasanutlin),log2 fold change (alisertib),log2 fold change [2],log2 fold change (gefitinib),log2 fold change [3],log2 fold change (lapatinib),log2 fold change (pictilisib)
ACSL6 isoform 1 (UniProt Q9UKU0),,-0.054,,,-0.013,,0.103,0.123,,0.051
ACVR1 (UniProt Q04771),,-0.022,-0.371,-0.156,-0.096,0.133,,-0.13,-0.004,0.248
ALDH9A1 (UniProt P49189),,-0.149,-0.164,-0.073,-0.091,0.038,0.039,0.081,-0.037,-0.124
ADD1 isoform 4 (UniProt P35611),-0.054,,-0.065,,,,,,,-0.068
ARFIP1 isoform 2 (UniProt P53367),-0.225,-0.082,,,-0.17,-0.013,-0.067,-0.068,0.05,-0.154
"BRAF, A0A2R8Y8E0",-0.008,,,0.221,-0.054,,-0.027,-0.326,,
ACTBL2 (UniProt Q562R1),,0.171,,0.533,0.521,-0.085,0.348,-0.105,-0.079,-0.541
ATXN3 isoform 1 (UniProt P54252),0.023,,-0.051,-0.114,-0.004,0.106,-0.192,0.297,-0.031,-0.036
ADPRH (UniProt P54922),0.098,-0.088,,,-0.099,0.135,0.013,-0.033,0.05,-0.107
AUNIP isoform 2 (UniProt Q9H7T9),,0.125,-0.044,0.142,,-0.229,,,0.099,
BRMS1 (UniProt Q9HCU9),,,,0.066,-0.074,,,0.007,,0.042
BAIAP2 isoform 4 (UniProt Q9UQB8),,0.302,-0.184,,,,,,,
ARRDC1 (UniProt Q8N5I2),,0.013,0.182,,0.152,-0.098,-0.009,0,0.01,-0.092
ARHGAP4 isoform 2 (UniProt P98171),,0.027,-0.012,0.104,0.166,0.067,-0.211,0.028,0.051,
BAP18 isoform 3 (UniProt Q8IXM2),,,,,-0.033,,,0.12,,-0.093
ASB6 (UniProt Q9NWX5),0.298,0.008,,-0.029,-0.214,-0.083,-0.034,0,-0.055,0.157
ASS1 (UniProt P00966),,-0.101,0.012,-0.085,0.254,0.047,-0.005,0.056,-0.012,0.018
AMD1 (UniProt P17707),-0.009,-0.128,,-0.193,-0.023,0.024,0.041,0.058,-0.034,0.043
AUH (UniProt Q13825),-0.107,,0.009,-0.074,0.175,-0.036,,0.034,0.056,-0.071
